From PubChem
ELG1 genotoxic: qHTS screen for small molecules that induce genotoxicity in human embryonic kidney (HEK293T) cells expressing luciferase-tagged ELG1. HEK293T ELG1-luciferase reporter, luminescence, 16 h. Potency, µM (titrated, usually from 46 µM), without a hit: at the top dose activity change, positive = activation, usual class: activators. 1.3% of 330,000 active; note: % of control where 0% means no effect; nearly all actives have a fitted effect of over 60% in size
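16 hr compound incubation (37 °C, 5% CO2) of HEK293T cells carrying luciferase-tagged ELG1; luciferase then measured by ONE-Glo luminescence after 30 min at RT.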
SMN2 splice enh: qHTS Assay for Enhancers of SMN2 Splice Variant Expression. Potency, µM (doses to about 46.1 µM), for inactives: at the top dose activity change, positive = activation, usual class: activators. 2.8% of 210,000 active. HEK293 SMN2-luciferase splicing reporter, luminescence, 30-36 h; note: % of control where 0% means no effect; nearly all actives have a fitted effect of over 55% in size
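HEK293 cells carry an SMN2 minigene-luciferase reporter in which exon 7 inclusion puts luciferase in frame. Cells were seeded at 2000 cells/well, attached for 10-12 hours, then exposed to compounds for 30-36 hours at 37C before ONE-Glo luminescence.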
Rab9 prom act: qHTS Assay for Rab9 Promoter Activators | Potency, µM (doses to about 9.22 µM), inactives show at the highest dose activation, negative = inhibition, usual class: activators | AID 485297, 2010 | 2.8% of 320,000 active | Huh7 Rab9 promoter-luciferase reporter, luminescence, 24 h; note: % of control where 0% means no effect; nearly all actives have a fitted effect of over 60% in size
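Stable Rab9-luc Huh7, 1500 cells/well, 2 h settle; cmpd in DMSO, 24 h, 37 °C/5% CO2; luciferase reagent 10 min RT; luminescence.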
NPC1 promoter act: qHTS Assay for NPC1 Promoter Activators; Huh7 NPC1 promoter luciferase reporter, 24 h; Potency, µM (top dose mostly 9.22 µM), for the others: at the top dose activation, most hits filed as activators; 2.4% of 320,000 active; AID 485313, 2010; note: % of control where 0% means no effect; nearly all actives have a fitted effect of over 60% in size
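Readout is luciferase luminescence, reflecting NPC1 promoter activation in stably transfected Huh7 cells after 24 h compound exposure at 37 °C in reduced-serum medium with 10% FBS.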
FLuc counter: qHTS profiling assay for firefly luciferase inhibitor/activator using purifed enzyme and Km concentrations of substrates (counterscreen for miR-21 project). purified FLuc, Km substrates, luminescence inhibition. Potency, µM (top dose mostly 57.5 µM), for inactives: at the highest dose activity change, negative = inhibition, most hits filed as inhibitors. 6.9% of 360,000 active;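 note: plate controls were vehicle for no effect and reference inhibitor for full effect; nearly all actives have a fitted effect of over 55% in size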
Target sequence (P08659 whole entry, looked up): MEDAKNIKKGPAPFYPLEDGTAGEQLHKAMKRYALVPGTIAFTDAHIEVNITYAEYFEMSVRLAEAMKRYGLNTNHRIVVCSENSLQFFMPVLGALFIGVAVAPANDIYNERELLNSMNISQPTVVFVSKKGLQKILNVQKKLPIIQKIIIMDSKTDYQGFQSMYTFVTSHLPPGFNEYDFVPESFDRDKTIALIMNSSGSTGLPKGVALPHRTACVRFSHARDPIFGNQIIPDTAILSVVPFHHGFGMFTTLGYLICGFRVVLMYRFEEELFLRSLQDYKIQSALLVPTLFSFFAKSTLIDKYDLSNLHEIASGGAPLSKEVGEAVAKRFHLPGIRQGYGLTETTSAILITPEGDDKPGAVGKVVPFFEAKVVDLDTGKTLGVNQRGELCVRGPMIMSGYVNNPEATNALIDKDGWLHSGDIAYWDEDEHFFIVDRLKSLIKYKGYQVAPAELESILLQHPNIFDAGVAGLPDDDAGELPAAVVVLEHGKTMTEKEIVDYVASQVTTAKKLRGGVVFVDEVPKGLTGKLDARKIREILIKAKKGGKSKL
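Purified P. pyralis luciferase (10nM final) with 10uM D-luciferin and 10uM ATP (Km levels) in 50mM Tris acetate pH 7.5, 10mM Mg acetate, 0.01% Tween-20, 0.05% BSA; qHTS 6-point titration, ~60 µM downward; luminescence read.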
KinaseGlo FLuc: Counterscreen for Luciferase (Kinase-Glo TM) Inhibition | Luciferin 4-monooxygenase (Photuris pensylvanica), Q27757 | Kinase-Glo luciferase, ATP luminescence, 8 min | Potency, µM (top dose mostly 38.3 µM), for inactives: top-dose activity change, negative = inhibition, usual class: inhibitors | 0.28% of 200,000 active | AID 1379, 2008; note: % is set by controls: 0 for no effect and ±100 for the full control effect; nearly all actives have a fitted effect of over 60% in size
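Kinase-Glo luciferase light output from ATP and luciferin was measured with 10 uM ATP, within the enzyme's linear range. Buffer: 50 mM imidazole pH 7.2, 50 mM KCl, 7 mM MgCl2, 0.01% Tween 20, 0.05% BSA; luminescence read after 8 min at ambient temperature.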
* = called active by the depositor; ? = inconclusive; / = not tested or not shown; [ ] = dose if it differs, or a comment. Sampled rows, rich in hits. Any-hit rate of the full collection: about 7.5%. Calls come from the whole dose curve; as a rule, active = well fitted curve in the direction sought with a large enough effect; inconclusive = small, poorly fitted or top-dose-only effect, or another doubt; inactive = no such curve, though single readings can be large; an effect the other way counts as inactive or inconclusive. Potency is the fitted concentration of half-maximal effect.

SMILES	ELG1 genotoxic	SMN2 splice enh	Rab9 prom act	NPC1 promoter act	FLuc counter	KinaseGlo FLuc
Brc1ccc(NC2=Nc3ccccc3CC2)cc1	18%	10µM*	?	3.2µM*	3.8µM*	-12%
COc1cccc(NC(=O)Cn2c(=O)n(Cc3nc(-c4ccccc4)no3)c(=O)c3ccccc32)c1	/	/	/	/	4%	/
CC(C)CSC1=NSC2=NC(=O)/C(=C\c3ccccc3)C(=N)N12	?	?	2.8µM*	3.2µM*	17µM*	1%
O=C(Nc1ccc2c(c1)nc1n2CCSC1)c1ccco1	?	-14%	0.45µM*	0.32µM*	2.7µM*	10µM*
O=C(NCC(c1cccnc1)N1CCN(c2ccccc2F)CC1)c1ccc(F)cc1 (stereo not drawn)	/	/	/	/	-1%	/
CC(=O)Nc1cccc(-c2csc(Nc3cc(C)ccn3)n2)c1	-14%	?	1.3µM*	2.5µM*	2.7µM*	-3%
c1ccc(-n2ncc3c(NCCN4CCCCC4)ncnc32)cc1	?	10%	?	?	19µM*	0%
COc1cccc(-c2nnc(-c3ccccc3NC(=O)c3ccc(C(C)(C)C)cc3)o2)c1	3%	/	14%	-2%	2.4µM*	/
CC1=Nc2ccccc2/C1=C\c1nc(-c2ccccc2)oc1O	1%	-12%	2%	1%	17µM*	-2%
CCCn1c(-c2ccc(F)cc2)nc2c(NCCN3CCOCC3)nc(C)nc21	/	-2%	/	/	/	-5%
CCOc1ccc(S(=O)(=O)c2c(C(=O)c3ccc(C)cc3)cnc3cc4c(cc23)OCCO4)cc1	1%	-19%	-5%	1%	6%	-1%
Cc1ccc(C)c(NC(=O)c2cnn(-c3ccccc3)c2C)c1	6%	/	?	30%	21µM*	/
COc1cc(/C=N/N=C(\N)c2nonc2N)ccc1O	?	17%	20%	12%	21µM*	-11%
Cc1cc(Cl)ccc1NC(=O)CCn1nc(C)c2c(C)n(-c3ccccc3)nc2c1=O	/	/	/	/	-10%	/
Cc1cc(C)cc(NC(=O)N2CCC(CN3CCCCCC3)CC2)c1	/	/	/	/	0%	/
O=[N+]([O-])c1nn(-c2ccc3c(c2)OCCO3)n(O)c1=NC1CCCCCC1	?	-5%	?	19%	17µM*	-2%
C/C(=N\NC(=O)c1c(Cl)c(C)nn1C)c1ccc(NC(=O)c2ccncc2)cc1	-2%	-57%	-3%	1%	4%	0%
Cc1cc(C(=O)O)c2c(=O)n(C)c(=O)n(C)c2n1	/	4%	/	/	-9%	/
CCCCC(=O)OCc1nc(N)nc(Nc2ccccc2C)n1	?	10%	2%	2%	19µM*	-3%
COCCN(C(=O)COC(=O)/C=C/c1nc2ccccc2s1)c1c(N)n(Cc2ccccc2)c(=O)[nH]c1=O	-22%	/	-2%	2%	21µM*	/
CCN(CC)c1ccc2nc3ccc(N)cc3[n+](-c3ccccc3)c2c1	-3%	/	-34%	-36%	13µM*	/
O=C(COc1ccccc1)Nc1ccc2c(c1)nc1n2CCOC1	?	3%	?	?	?	9%
Cc1ccc2nc(NC(=O)CSCC(=O)Nc3cc(C)on3)sc2c1	?	/	2.5µM*	?	?	/
CCOc1ccccc1C(=O)N/N=C/c1c[nH]c2ccccc12	0%	-4%	0%	-9%	?	4%
COc1cccc(C(=O)Nc2c(C(=O)c3ccc(F)cc3)oc3ccccc23)c1	/	-6%	/	/	-1%	/
SMILES	ELG1 genotoxic	SMN2 splice enh	Rab9 prom act	NPC1 promoter act	FLuc counter	KinaseGlo FLuc
COc1cccc(-c2nnn(CC(=O)N3CCCCC3)n2)c1	12%	/	30%	12%	-19%	/
CSc1nc2ccc(NC(=O)C3=NNC(=O)CC3)cc2s1	10%	19%	22%	19%	?	-1%
Cc1cc(C)nc(SC2=CS(=O)(=O)c3ccccc32)n1	-44%	?	-5%	-8%	-12%	0%
CCCCOc1ccc(C(=O)Nc2ccc(CN3CCOCC3)cc2)cc1	-1%	/	-24%	-10%	?	/
COc1ccc(-c2nn3c(=O)cc(CN4CCN(C(=O)c5ccc(C(C)(C)C)cc5)CC4)nc3s2)cc1	/	/	/	/	-17%	/
Cc1ccc(-c2cnn(-c3cccc(C(F)(F)F)c3)c2N)cc1	?	27%	4µM*	?	7.6µM*	-5%
CCC(C)c1ccc(NC(=O)Nc2cccnc2)cc1 (stereo not drawn)	?	/	4.5µM*	1.8µM*	1.7µM*	/
COc1ccc2oc(=O)c(C(=O)N3CCN(c4ccccc4C)CC3)cc2c1	9.2µM*	14µM*	27%	18%	13µM*	-3%
COc1ccc(NC(=O)c2cnn(-c3ccccc3)c2C)cc1OC	?	/	?	2.8µM*	11µM*	/
N/C(=N\OC(=O)CCCc1ccccc1)c1ccc(Br)cc1	15%	/	-9%	-4%	5%	/
CC(=O)c1ccccc1OCC(=O)Nc1cccc(S(=O)(=O)N2CCCC2)c1	-2%	/	-1%	7%	17µM*	/
O=C(Nc1ccccc1C(=O)O)c1cc(S(=O)(=O)N2CCOCC2)cs1	1%	9%	4%	1%	19µM*	0%
O=S(=O)(c1ccc(Br)cc1)c1nc(-c2ccco2)oc1SCc1ccccc1F	/	-13%	/	/	-7%	/
CCc1ccc(CNC(=O)Cc2ccc(NC(=O)C3=C(C)OCCS3)cc2)cc1	?	/	10%	?	2.4µM*	/
COCCCNC(=O)CSc1nc2c(sc3ccccc32)c(=O)n1CCc1ccc(OC)c(OC)c1	/	/	/	/	1%	/
COc1ccc(C(=O)c2oc3ccc(OC)cc3c2NC(C)=O)cc1	4%	0%	1%	-1%	-2%	2%
O=C(C1CCN(S(=O)(=O)c2cccc3nonc23)CC1)N1CCN(c2ccc(F)cc2)CC1	/	-13%	/	/	0%	/
COc1ccc(-c2cc(CCCC(=O)NCc3ccccn3)no2)cc1	10%	-34%	12%	13%	8.5µM*	1%
C/C(=N/OCO/N=C(\C)c1ccccc1)c1ccccc1	2%	253%	-4%	0%	13%	2%
CC(NCc1ccc2c(c1)n(C)c(=O)n2C)c1ccccc1 (stereo not drawn)	/	-7%	/	/	-1%	/
CC(C)(C)c1ccc(-c2cc(N)n[nH]2)cc1	3%	-12%	-5%	0%	9.5µM*	-6%
COc1ccc(/C=C2/SC(=S)N(CCCC(=O)N3CCN(C)CC3)C2=O)cc1	1%	/	-7%	-5%	21µM*	/
O=C(Nc1cccc([N+](=O)[O-])c1)c1cnccn1	1%	19%	1%	6%	-2%	1%
CCc1ccc(-c2cc(C(=O)Nn3cnnc3)c3ccccc3n2)cc1	?	?	?	?	0.067µM*	8.9µM*
O=C(CCc1ccccc1)NC1CC(=O)N(c2ccccc2)C1 (stereo not drawn)	/	/	/	/	-1%	/
CCCC1CC(C)(c2csc(Nc3ccc(OCC)cc3)n2)OC1=O (stereo not drawn)	8%	-92%	-2%	0%	19µM*	2%
O=C(O)CCSCC(=O)c1ccc2c(c1)OCCO2	23%	?	-6%	16%	11µM*	12%
COc1cccc(C(=O)N(Cc2ccc(N(C)C)cc2)Cc2ccco2)c1	/	-1%	/	/	-3%	/
CCC(C)NC(=O)Cn1c(=O)n(-c2ccc(OC)c(OC)c2)c(=O)c2ccccc21 (stereo not drawn)	/	0%	/	/	-2%	/
